Rows were chosen to be rich in hits. Some 6.5% of all compounds tested hit in one or more screens of this group.
Marburg entry inh = qHTS for inhibitors of binding or entry into cells for Marburg Virus | actives 1.8% (n = 300,000) | Marburg virus pseudotyped entry inhibition, cell reporter | Potency, µM (series often up to 37.8 µM), actives largely listed as inhibitors; calls by dose curve; tested in HEK293 cells
VACV Venus inh = qHTS for Stage-Specific Inhibitors of Vaccinia Orthopoxvirus: Venus Reporter Primary qHTS | Vaccinia virus Venus reporter expression, fluorescence | Potency, µM (top dose mostly 36.5 µM), most hits filed as inhibitors | actives 0.46% (n = 330,000) | AID 720580, 2013; calls by dose curve; tested in A549 cells; note: nearly all actives have a fitted effect of over 30% in size
VACV mCherry inh = qHTS for Stage-Specific Inhibitors of Vaccinia Orthopoxvirus: mCherry Reporter Primary qHTS; actives 0.63% (n = 310,000); Vaccinia virus mCherry reporter infection, fluorescence; Potency, µM (titrated, usually from 36.5 µM), most hits filed as inhibitors; calls by dose curve; tested in A549 cells; note: nearly all actives have a fitted effect of over 35% in size
HCMV antiviral = qHTS Assay for inhibitors of the human cytomegalovirus (HCMV) | HFF cells, HCMV-luciferase reporter, 72 h; active compounds read low | activity change, negative = inhibition, % at 57.5 µM | actives 4.5% (n = 410,000) | AID 1259415, 2018; in the data active = activity change below about -60%; inconclusive = no clear call, values can overlap the other calls; inactive = above about -39%
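Luciferase read-out from HCMV-luciferase-infected HFFs (MOI 1 PFU/cell) 72 h post infection at 37C; compounds added after 16 h cell attachment; activity normalized between buffer-only basal and Salinomycin (10uM) inhibitor controls.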
Lassa entry inh = qHTS for Inhibitors of binding or entry into cells for Lassa Virus | Lassa virus pseudotype entry inhibition, cell reporter | actives 1.2% (n = 300,000) | AID 540256, 2011 | Potency, µM (doses to about 37.9 µM), usual class: inhibitors; calls by dose curve; tested in HEK293 cells; note: nearly all actives have a fitted effect of over 50% in size
FMDV inh = High Throughput Screening for Foot and Mouth Disease Virus Antivirals; FMDV antiviral cell-based qHTS; Potency, µM (titrated, usually from 57.9 µM), usual class: inhibitors; actives 1.2% (n = 410,000); calls by dose curve; tested in HEK293T cells; note: read-out not given here; nearly all actives have a fitted effect of over 45% in size
Large screens that a line does not name were inactive.

COCC(=O)Nc1cc(C(=O)NCCc2ccccc2)ccc1Cl	Marburg entry inh inconclusive, Lassa entry inh 10µM
COc1ccccc1C(=O)Nc1ccc2c(c1)CCCN2C(=O)c1cccs1	Marburg entry inh inconclusive, HCMV antiviral -60, Lassa entry inh inconclusive
CC1CN(CCC(=O)N2CCCC(C(=O)c3nccn3C)C2)Cc2cc(Cl)ccc2O1 (configuration not stated)	none (no result: Marburg entry inh, HCMV antiviral, Lassa entry inh)
Nc1ncnc2c(C3OC(CO)C(O)C3O)c[nH]c12 (configuration not stated)	Marburg entry inh inconclusive, VACV Venus inh 0.251µM, VACV mCherry inh 0.282µM, HCMV antiviral -97.5, Lassa entry inh inconclusive
CCOC(=O)CCN1C(=O)[C@H]2[C@H]3[C@H](O)[C@H](O)C/C(=N\NC(=O)OCc4ccccc4)[C@@H]3CC[C@H]2C1=O	none (no result: VACV Venus inh, VACV mCherry inh, HCMV antiviral, Lassa entry inh, FMDV inh)
CCCc1nn2c(=O)cc(COC(=O)c3ccccc3NC(=O)c3ccc(Cl)cc3)nc2s1	none (no result: Marburg entry inh)
CC1CCC/C=C/C(=O)c2c(O)cc(O)cc2CC(=O)O1 (configuration not stated)	VACV Venus inh inconclusive, VACV mCherry inh 7.08µM, HCMV antiviral -104.6, FMDV inh 31.6µM (no result: Marburg entry inh, Lassa entry inh)
O=c1oc(-c2ccccc2)cc2ccccc12	none (no result: Marburg entry inh, VACV Venus inh, VACV mCherry inh, Lassa entry inh, FMDV inh)
COc1ccc2[nH]c3c(c2c1)CCN1C(=O)C(CC(=O)NCCC2=CCCCC2)C[C@H](C(=O)N2CCOCC2)[C@@]31C (some centres not stated)	VACV Venus inh inconclusive (no result: Marburg entry inh, Lassa entry inh)
CS(=O)(=O)c1ccc(C(=O)Nc2cc(S(C)(=O)=O)ccc2Cl)cc1	HCMV antiviral inconclusive, FMDV inh inconclusive
O=C(Nc1ccc2c(c1)CCCN2C(=O)c1cccs1)c1cccc(C(F)(F)F)c1	HCMV antiviral -70, Lassa entry inh inconclusive, FMDV inh inconclusive (no result: Marburg entry inh)
Cc1ccc(S(=O)(=O)NC23CC4CC(CC(C4)C2)C3)cc1	none (no result: Marburg entry inh, VACV Venus inh, VACV mCherry inh, Lassa entry inh)
COc1ccc(C#Cc2ccc([C@H]3[C@H](CO)N4CCCCN(S(=O)(=O)c5cn(C)cn5)C[C@@H]34)cc2)cc1	none (no result: Marburg entry inh, VACV Venus inh, VACV mCherry inh, Lassa entry inh, FMDV inh)
COc1ccc(C2CN=NC2C(=O)c2ccccc2)cc1 (configuration not stated)	HCMV antiviral -64.4 (no result: Marburg entry inh, Lassa entry inh)
O=C(CCc1ccccc1)N/N=C/c1cc(Br)ccc1O	Marburg entry inh 22µM, VACV Venus inh inconclusive, VACV mCherry inh 13µM, HCMV antiviral -76, Lassa entry inh inconclusive
O=C(CN1Cc2ccccc2OC(c2ccccc2)C1)NCc1cccnc1 (configuration not stated)	none (no result: Marburg entry inh, HCMV antiviral, Lassa entry inh)
COc1c(C)cc(C(=O)C2CCCN(C(=O)CCc3scnc3C)C2)cc1C (configuration not stated)	HCMV antiviral -62.1 (no result: Marburg entry inh, Lassa entry inh)
CCOC(=O)N1CCc2c(sc3c2c(=O)n(Cc2ccccc2)c(=O)n3Cc2c(F)cccc2Cl)C1	HCMV antiviral -68
O=C1c2ccccc2C(=O)N1CSc1nnc2c3ccccc3n(CCc3ccccc3)c2n1	VACV Venus inh inconclusive, FMDV inh inconclusive (no result: VACV mCherry inh, HCMV antiviral)
CCCOC(=O)c1cccc(Nc2nc(-c3cccnc3)nc3ccccc23)c1	Marburg entry inh 10µM, VACV Venus inh inconclusive, VACV mCherry inh inconclusive, Lassa entry inh inconclusive, FMDV inh 25µM
COc1ccccc1N1CCN(c2ncccc2-c2nc(-c3ccc(Cl)cc3)no2)CC1	Marburg entry inh inconclusive
CCOc1cc(NC(=O)c2ccccn2)c(OCC)cc1NC(=O)c1ccc(Cl)cc1	none (no result: Marburg entry inh, VACV Venus inh, VACV mCherry inh, Lassa entry inh)
CCOC(=O)COc1ccc2ccccc2c1/C=C/[N+](=O)[O-]	Marburg entry inh 4.47µM, HCMV antiviral -98.7, Lassa entry inh inconclusive, FMDV inh 12.6µM
OCCN1CCN(c2ncnc3c2ncn3[C@H]2CN(Cc3cccc(C(F)(F)F)c3)C[C@@H](CO)O2)CC1	HCMV antiviral -61.9 (no result: Marburg entry inh, Lassa entry inh)

Source: PubChem BioAssay (National Center for Advancing Translational Sciences (NCATS))
